Only some compounds are listed: those with a hit (about 1.4% of all), similar ones and a draw of the others.
Sa ugtP lethal: growth inhibition of ugtP-null S. aureus, primary screen, RN4220 ugtP deletion, OD600; 16 h; growth inhibition, % (test concentration not listed); actives 0.54% (n = 330,000); in the data active means growth inhibition above about 68%
SSB-PriA inh: inhibitors of Klebsiella pneumoniae PriA binding to SSB C-terminal tail, primary screen, biochemical, AlphaScreen | PriA–SSB C-terminal tail interaction (Klebsiella pneumoniae) | AlphaScreen SSBct-PriA binding, biotinylated peptide | inhibition, % at 33 µM | actives 0.6% (n = 430,000); in the data active means inhibition mostly above about 37%, no sharp cut-off; inactive means mostly below about 20%
RN4220 kill: growth inhibition of S. aureus RN4220, primary screen, OD600; 16 h; inhibition, % (test concentration not listed); actives 0.33% (n = 330,000); AID 1259311, 2017; in the data active means inhibition above about 85%
CCHF vOTU inh: CCHFV vOTU protease inhibitors, primary screen, biochemical, Pep-AMC substrate, fluorescence | actives 0.55% (n = 370,000) | inhibition, % at 11.5 µM; in the data active means inhibition above about 30%
Mtb hypoxia inh: PubChem AID 1159583 | fluorescence inhibition, % (concentration not given with the values) | actives 0.1% (n = 300,000) | M. tuberculosis hypoxia-regulated fluorescent reporter, fluorescence; in the data active means fluorescence inhibition mostly above about 23%, no sharp cut-off; inactive means mostly below about 17%
Each line names hits and unclear results; the compound was inactive in the other large screens; ! = not confirmed by another sample.

Cc1cccc(C(=O)CC(=O)c2cc(Cl)ccc2O)c1	Sa ugtP lethal 100, RN4220 kill 100 (no result: CCHF vOTU inh)
CN(C)c1ccc(/C=C/c2ccc3c4ccccc4ccc3[n+]2-c2ccccc2)cc1	Sa ugtP lethal 98, RN4220 kill 98 (not shown: Mtb hypoxia inh)
O=C(CC(=O)c1cc(Cl)ccc1O)c1ccccc1	Sa ugtP lethal 100, RN4220 kill 100
Cc1ccc(-n2ccnc2N2CCN(C(=O)COc3ccccc3)CC2)cc1	none (no result: Sa ugtP lethal, RN4220 kill, CCHF vOTU inh, Mtb hypoxia inh)
COc1ccc(-c2oc3ccc(-c4cc(OC)c(OC)c(OC)c4)cc3c2-c2ccc(OC)cc2)cc1	none
Cc1nn(-c2ccccc2)c(Cl)c1/C=C1\SC(=S)NC1=O	Sa ugtP lethal 99, RN4220 kill 100
O=C(Nc1cccc(O)c1)c1cccc(NC(=O)c2cccs2)c1	Mtb hypoxia inh 54
CCOC(=O)N1CCN(C(CC(=O)OC)C(=O)OC)CC1 (centres undefined)	SSB-PriA inh 76 (no result: Sa ugtP lethal, RN4220 kill, CCHF vOTU inh, Mtb hypoxia inh)
CC(O)CN=c1cc(-c2ccccc2)oc2ccc(Cl)cc12 (centres undefined)	none (no result: SSB-PriA inh)
Nc1ccc(S(=O)(=O)Nc2nc3ccccc3o2)cc1	Mtb hypoxia inh 75
CCCN(CC(=O)Nc1ccccc1C)C(=O)COc1c(C)cccc1C	none
CN(C)c1ccc(/C=C/c2ccc3ccccc3[n+]2C)cc1	Sa ugtP lethal 95, RN4220 kill 97
O=C(COc1ccc(F)cc1)NCC#CCN1CCCCC1	none (no result: Sa ugtP lethal, RN4220 kill, CCHF vOTU inh, Mtb hypoxia inh)
COc1ccc(-c2c(C)oc3ccc(C)cc23)cc1	Sa ugtP lethal 84
Nc1ccc(S(=O)(=O)Nc2cnc3ccccc3n2)cc1	Sa ugtP lethal 91 (not shown: Mtb hypoxia inh)
CCC(=O)N1CCN(c2cc3c(cc2F)c(=O)c(C(=O)O)cn3CC)CC1	none
Cc1ccc(O)c(C(=O)CC(=O)c2ccc(Cl)cc2)c1	Sa ugtP lethal 101, RN4220 kill 100
O=C(O)C1C2C=CC(C2)C1C(=O)Nc1ccc2c(c1)OCCO2 (centres undefined)	none (no result: CCHF vOTU inh)
Cc1ccc(C)c(S(=O)(=O)N=C2C=C(Sc3nc4ccccc4s3)C(=O)c3ccccc32)c1	none (no result: Sa ugtP lethal, RN4220 kill, CCHF vOTU inh, Mtb hypoxia inh)
Cc1cc(C)c(S(=O)(=O)/N=C2/C=C(Sc3ncn[nH]3)C(=O)c3ccccc32)cc1C	CCHF vOTU inh 118 (no result: Sa ugtP lethal, SSB-PriA inh, RN4220 kill, Mtb hypoxia inh)
COc1ccc(C)c2sc(N(CCN3CCOCC3)C(=O)c3ccc(C)c(C)c3)nc12	none (no result: Sa ugtP lethal, RN4220 kill, CCHF vOTU inh, Mtb hypoxia inh)
CCOC(=O)N1CCN(C(=O)c2sc(NC(=O)Nc3cccc(Cl)c3)nc2C)CC1	none (no result: Sa ugtP lethal, RN4220 kill, CCHF vOTU inh, Mtb hypoxia inh)
CCn1cc(C(=O)O)c(=O)c2cc(F)c(N3CCN(S(=O)(=O)c4ccc(NC(=O)OC)cc4)CC3)cc21	Sa ugtP lethal 100, RN4220 kill 97
Oc1ccc(C=NNC(=S)NN=Cc2ccc(O)cc2)cc1	none (no result: CCHF vOTU inh)
Cc1cccc(OCc2nc(-c3ccccn3)n[nH]2)c1	SSB-PriA inh 90 (no result: Mtb hypoxia inh)
Cc1cc(-c2n[nH]c(=S)n2N=C/C=C/c2ccco2)n[nH]1	none (no result: Sa ugtP lethal, RN4220 kill, CCHF vOTU inh, Mtb hypoxia inh)
c1cnc2c(OCc3cn4cccnc4n3)cccc2c1	SSB-PriA inh 43
CC(C)C(=O)N1CCN(c2ccc([N+](=O)[O-])c(NC(C)c3ccccc3)c2)CC1 (centres undefined)	SSB-PriA inh 49
Cc1ccc(-c2cc3ccccc3nc2N2CCCC2)cc1	Sa ugtP lethal 89 (no result: Mtb hypoxia inh)
Cc1ccc(-n2ccnc2N2CCN(C(=O)c3c(F)cccc3F)CC2)cc1	SSB-PriA inh 78 (no result: Sa ugtP lethal, RN4220 kill, CCHF vOTU inh, Mtb hypoxia inh)
O=C(Cn1ccc2ccccc21)NCCc1ccncc1	none (no result: Sa ugtP lethal, RN4220 kill, CCHF vOTU inh, Mtb hypoxia inh)
CN(C)c1ccc(/C=C/c2cccc[n+]2[O-])cc1	none (no result: Sa ugtP lethal, RN4220 kill, Mtb hypoxia inh)
CCOc1cc(C=NNC(=O)c2cccc([N+](=O)[O-])c2)ccc1OS(=O)(=O)c1ccccc1	Sa ugtP lethal 99 (no result: CCHF vOTU inh)
CC(Nc1cc(N2CCNCC2)ccc1[N+](=O)[O-])c1ccccc1 (centres undefined)	none
CC(=O)c1ccccc1OC(=O)c1ccc(-c2ccccc2)cc1	Sa ugtP lethal 100
Clc1ccc(-c2cc3ccccc3nc2N2CCOCC2)cc1	Sa ugtP lethal 93
O=C(NCCOc1ccccc1)N(Cc1ccsc1)CC(F)(F)F	none (no result: Sa ugtP lethal, RN4220 kill, CCHF vOTU inh, Mtb hypoxia inh)
O=C(O)Cc1nc(-c2ccccn2)n[nH]1	none (no result: Sa ugtP lethal, RN4220 kill, CCHF vOTU inh, Mtb hypoxia inh)
COCc1nc(-c2ccccn2)n[nH]1	SSB-PriA inh 68 (no result: Sa ugtP lethal, RN4220 kill, CCHF vOTU inh, Mtb hypoxia inh)
CCn1cc(C(=O)O)c(=O)c2cc(F)c(N3CCN(C(=S)NC(=O)c4c(OC)cccc4OC)CC3)cc21	Sa ugtP lethal 100, RN4220 kill 98 (not shown: Mtb hypoxia inh)
CCCCCCCCCC(=O)N1CCN(c2cc3c(cc2F)c(=O)c(C(=O)O)cn3CC)CC1	none

Screening data (PubChem)
